SRC3 inh – human NCOA3 inhibition. Q9Y6Q9. HEK293 GAL4-SRC3 luciferase reporter, luminescence. inhibition, % at 3.6 µM. 360,000 compounds, 0.17% hits;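 active = inhibition above a per-campaign cutoff, the mean of all compounds plus 3 SD, cut at about 60% in these data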;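 note: 0% = DMSO-treated cells and 100% = gossypol-treated cells at 36 µM; higher means less SRC3-driven luciferase light from the GAL4 reporter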
Gli-Sufu antag – antagonists of Gli-Sufu signaling; Sufu-KO-LIGHT fibroblasts, Gli luciferase reporter luminescence; inhibition, % at 5 µM; 340,000 compounds, 0.74% hits;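 active = inhibition above about 55%, limit read from the data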;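 note: 0% = DMSO-treated cells and 100% = wells with medium but no cells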
SRC2 inh – human SRC2 (NCOA2) inhibition. HEK293 GAL4-SRC2 luciferase reporter, luminescence. 370,000 compounds, 0.17% hits. AID 651957. Q15596. inhibition, % at 9 µM;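 active = inhibition above the mean inhibition of all tested compounds plus 3 SD, set per campaign, cut at about 52% in these data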;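 note: 0% = DMSO treated cells and 100% = cells given Gossypol at 36 µM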
COUP-TFII inh – NR2F2 (human) inhibition, primary screen | AID 686940 | P24468 | 370,000 compounds, 0.7% hits | HEK293T NGFI-A luciferase reporter, luminescence | inhibition, % at 8.6 µM;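 active = inhibition above a per-plate cutoff, mean inhibition of test wells between control levels plus 3 SD, cut at about 38% in these data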;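 note: cells cotransfected with COUP-TFII expression vector driving the NGFI-A reporter; 0% = median of COUP-TF2 test wells and 100% = reporter-only cells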
NCOA1 inh – inhibitors of human steroid receptor coactivator 1 (SRC1). 360,000 compounds, 0.12% hits. HEK293 GAL4-SRC1 luciferase reporter, luminescence. inhibition, % at 3.6 µM;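 active = inhibition above the campaign mean plus 3 SD, with each screening campaign given its own cutoff, cut at about 60% in these data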;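 note: 0% = DMSO treated cells and 100% = gossypol at 36 µM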
LRH-1 inv ag – NR5A2 inverse agonism in reporter assay; O00482; HEK293T StAR-luciferase reporter, LRH-1 transfected, 24 h; inhibition, % at 3.6 µM; 360,000 compounds, 0.13% hits;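 active = inhibition above the mean inhibition of all tested compounds plus 3 SD, cut at about 73% in these data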;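 note: 0% = DMSO wells and 100% = reporter-only cells lacking LRH-1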
Gli-Sufu confirm – Gli-SUFU antagonism confirmation, single concentration; shares compounds with Gli-Sufu antag; Sufu-KO-LIGHT cells, Gli luciferase reporter, luminescence; inhibition, % at 5 µM; 2,500 compounds, 40% hits; AID 602428;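 active = mean inhibition at 5 µM reaching about 45%, limit read from the data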;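 note: plate controls were DMSO-treated cells for no effect and wells lacking cells for full effect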
SufuKO cytotox – cytotoxicity counter-screen for Gli-SUFU antagonists; shares compounds with Gli-Sufu antag; Sufu-KO-LIGHT cells cytotoxicity, ATP luminescence; cytotoxicity, % at 5 µM; 2,500 compounds, 32% hits; AID 651994;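 active = mean cytotoxicity at 5 µM above about 25%, limit read from the data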;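 note: cells exposed to compound overnight for roughly 16 to 18 hours; plate controls were DMSO wells with cells for no effect and medium without cells for full effect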
Wnt3a cs – Wnt3a reporter inhibition counter-screen. shares compounds with Gli-Sufu antag. 2,500 compounds, 20% hits. Wnt-LIGHT cells, Wnt3a-driven luciferase reporter, luminescence. inhibition, % at 6.25 µM;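 active = mean inhibition above about 25%, limit read from the data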
Gal4-VP16 ctr – inhibits VP16 reporter, flagging COUP-TFII antagonist hits; HEK293 Gal4-VP16 luciferase reporter, luminescence; 2,500 compounds, 25% hits; shares compounds with COUP-TFII inh; inhibition, % at 8.5 µM; in the data active = inhibition above about 13%
COUP-TFII conf – confirmation of human COUP-TFII (NR2F2) inhibitors; 2,500 compounds, 45% hits; AID 687008; shares compounds with COUP-TFII inh; inhibition, % at 8.5 µM; HEK293 NGFI-A luciferase reporter, luminescence;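 active = mean inhibition over three repeats above a set limit taken from the earlier primary screen, cut at about 38% in these data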;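 note: 100% = cells given the luciferase reporter alone without the COUP-TF2 vector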
Starred values were filed as active, the others as inactive; nt = no result given. Hits are enriched below; roughly 1.2% of the tested compounds scored in any of these assays.

SMILES	SRC3 inh	Gli-Sufu antag	SRC2 inh	COUP-TFII inh	NCOA1 inh	LRH-1 inv ag	Gal4-VP16 ctr	COUP-TFII conf	others
COc1ccc(C[C@H]2NC[C@H](O)[C@H]2OC(C)=O)cc1	92.7*	86.6*	70.5*	89.3*	94.6*	102.1*	20.4*	83.5*	Gli-Sufu confirm=91.8*;SufuKO cytotox=75.0*;Wnt3a cs=103.5*
CN1CCN(c2ccc(S(C)(=O)=O)cc2[N+](=O)[O-])CC1	7.5	1.0	6.2	-0.6	-19.1	-10.4	nt	nt
C[C@]12CC[C@H]3[C@@H](CC[C@]4(O)C[C@@H](O)CC[C@]34C=O)[C@@]1(O)CC[C@@H]2C1=CC(=O)OC1	81.9*	-0.3	53.4*	77.6*	71.4*	102.5*	32.9*	67.2*
CCCCN=C[C@]12CCC(O)CC1(O)CCC1[C@@H]2CC[C@]2(C)[C@H](C3C=CC(=O)O3)CCC12O (some centres not stated)	80.2*	0.6	42.3	62.6*	77.6*	97.1*	38.7*	68.7*
O=C1NC2C(=CC(O)C(O)C2O)c2cc3c(c(O)c21)OCO3 (configuration not stated)	94.3*	84.0*	67.9*	90.7*	96.3*	97.5*	25.2*	84.0*	Gli-Sufu confirm=92.3*;SufuKO cytotox=78.4*;Wnt3a cs=104.2*
O=c1[nH]c2ccccc2n1C1CCN(C(c2nnnn2C2CCCCC2)C2CC2)CC1 (configuration not stated)	19.0	nt	21.9	-12.2	5.8	14.5	nt	nt
O=c1[nH]c(O)c(N=Nc2ccc3c(c2)OCCO3)c(=O)[nH]1	69.1*	29.9	58.5*	81.7*	66.7*	71.5	-5.6	64.2*
Brc1ccc(-[n+]2c(-c3ccccc3)cc(-c3ccccc3)cc2-c2ccccc2)cc1	12.3	56.1*	11.5	37.2	18.3	26.8	nt	nt	Gli-Sufu confirm=78.9*;SufuKO cytotox=7.8;Wnt3a cs=5.7
COc1ccc2c(c1)c(CCN)c(C)n2Cc1ccccc1	6.2	6.6	-22.1	5.1	22.4	7.3	nt	nt
O=C(Nc1ccc(Cl)cc1C(=O)c1ccccc1)c1ccc(Br)o1	-27.6	-6.2	-5.1	-0.5	11.0	3.7	nt	nt
CN1/C(=C\C=Nc2ccccc2)C(C)(C)c2ccccc21	7.1	59.4*	13.5	8.8	3.5	12.3	nt	nt	Gli-Sufu confirm=59.4*;SufuKO cytotox=27.1*;Wnt3a cs=7.4
CC12CC[C@H]3[C@@H](CCC4(O)C[C@H](O)CCC34/C=N/NC(=O)c3ccccc3Cl)C1(O)CCC2C1=CC(=O)OC1 (some centres not stated)	10.7	-11.5	-19.4	6.6	8.2	-0.7	nt	nt
Cc1ccc(C)c(NC(=O)CSc2nnc([C@@H](N)Cc3c[nH]c4ccccc34)o2)c1	-0.4	0.6	-33.7	16.5	-31.2	-7.5	nt	nt
O=C(O)c1ccc(-[n+]2c(-c3ccccc3)cc(-c3ccccc3)cc2-c2ccccc2)cc1	-0.9	-5.3	-18.8	4.3	-7.1	8.3	nt	nt
O=C(CF)NC(NC(=S)Nc1ccccc1O)C(Cl)(Cl)Cl (configuration not stated)	-2.9	86.7*	-2.8	-5.1	4.1	14.0	nt	nt	Gli-Sufu confirm=16.7;SufuKO cytotox=20.2;Wnt3a cs=-16.6
COc1ccc(CCNC2CCCCC2)cc1	14.5	2.0	-18.1	2.3	-7.4	-22.4	nt	nt
CC(=O)OC1CC(OC2C(O)CC(OC3C(O)CC(OC4CCC5(C)C(CCC6C5CCC5(C)C(C7=CC(=O)OC7)C(O)CC65O)C4)OC3C)OC2C)OC(C)C1OC1OC(CO)C(O)C(O)C1O (configuration not stated)	81.5*	-1.2	38.1	73.9*	84.4*	98.4*	35.6*	65.3*
NC(=O)Nc1ccc(C(=O)OCC(=O)Nc2ccc(Cl)cc2C(=O)c2ccccc2)cc1	18.2	-10.3	5.6	9.6	-3.0	11.5	nt	nt
COc1ccc(CC2C(=O)NC(C)C(=O)N(C)C3C(=O)N(C)C(Cc4ccc(O)c(c4)Oc4ccc(cc4)C3O)C(=O)NC(C)C(=O)NC(C)C(=O)N2C)cc1 (configuration not stated)	94.4*	92.8*	75.3*	89.3*	95.6*	98.8*	27.1*	91.2*	Gli-Sufu confirm=96.0*;SufuKO cytotox=86.6*;Wnt3a cs=104.7*
CC12CCC3C(CCC4(O)CC(O)CCC34C=NO)C1(O)CCC2C1=COC(=O)C1 (configuration not stated)	88.9*	8.4	42.5	80.8*	86.5*	99.0*	43.2*	68.9*
CCOC(=O)C1(CCc2ccccc2)CCN(Cc2csc(C(C)=O)c2)CC1	18.4	53.4	11.8	19.5	15.3	13.0	nt	nt	Gli-Sufu confirm=21.7;SufuKO cytotox=2.5;Wnt3a cs=-46.4
O=C(NC(=O)N1CCC2(CC1)OCCO2)c1ccc(Cl)cc1	7.7	64.8*	-17.1	3.1	-12.5	-9.0	nt	nt	Gli-Sufu confirm=17.5;SufuKO cytotox=21.6;Wnt3a cs=-6.7
CC1CCOC(=O)C=CC=CC(=O)OC2CC3OC4C5OC5(C)C(O)CC4(COC(=O)C1O)C2(C)C31CO1 (configuration not stated)	93.4*	91.1*	72.9*	92.0*	95.6*	98.3*	22.6*	88.8*	Gli-Sufu confirm=93.1*;SufuKO cytotox=76.8*;Wnt3a cs=103.0*
COC(=O)C1=C(c2ccc(F)cc2OCc2ccccc2)C[C@@H]2CC[C@H]1N2C(=O)NCCCc1ccccc1	5.9	16.7	10.7	-12.9	-0.8	-8.1	nt	nt
Oc1cc(O)cc(/C=C/c2ccc(O)cc2O)c1	-3.7	2.5	nt	nt	-17.8	0.1	nt	nt
C[C@H]1O[C@@H](O[C@H]2[C@@H](O)C[C@H](O[C@H]3[C@@H](O)C[C@H](O[C@H]4CC[C@@]5(C)[C@H](CC[C@@H]6[C@@H]5CC[C@]5(C)[C@@H](C7=CC(=O)OC7)CC[C@]65O)C4)O[C@@H]3C)O[C@@H]2C)C[C@H](O)[C@@H]1O	nt	7.3	nt	nt	nt	nt	nt	nt
Cc1cc(O)c2c(c1)C(=O)[C@@]13C(=C2O)C(=O)[C@H]2C(O)[C@@H]1[C@H]1C(O)[C@@H]3C(=O)C3=C(O)c4c(O)cc(C)cc4C(=O)[C@@]312 (some centres not stated)	nt	nt	-13.6	40.7*	nt	nt	6.0	28.2
CNC(=S)N1CCN(CCN=Cc2c(O)n(-c3ccc(C)cc3)c(=S)[nH]c2=O)CC1	10.1	6.3	14.0	18.8	16.3	0.7	nt	nt
